In PubChem BioAssay (Tox21):
Values joined by “and” are separate entries in the source; they are usually repeats but may differ in a detail not shown here. Equal entries are not always repeated. Inconclusive results are not listed. Entries that show only a call come without a potency. The source holds several records for some structures; these can differ, active in one and inactive in another. Active and inactive are the calls of the source. Calls follow the shape of the dose curve; as a rule, active = well fitted activation curve with a large enough effect in the repeat runs; inconclusive = weak or mixed curves; inactive = flat fitted curve, though single readings scatter.

Experiment: A CellTox Green Cytotoxicity Assay to monitor cytotoxicity in HEK293 cells - 8 hour (AID 1224884); also: nearly all actives have a fitted effect of over 35% in size
Conditions: CellTox Green fluorescence; series mostly up to 76.8 µM
Excerpt: National Center for Advancing Translational Sciences [NCATS]
NIH Chemical Genomics Center [NCGC]
U.S. Environmental Protection Agency [EPA]
National Institutes of Environmental Health Sciences [NIEHS]
National Toxicology Program [NTP]
Cell-based models are critical for drug discovery. Determining the natural cytotoxic effects resulting from test compounds is an essential research activity. A CellTox Green Cytotoxicity Assay to monitor cytotoxicity in real time of continues cell culture during 40 hours of the compound treatment was used to screen Tox21 10K library compounds in Hek293 cells. CellTox Green Cytotoxicity Assay is a nonlytic, homogeneous, biofluorescent method to measure cytotoxicity in cell culture after experimental manipulation. The assay system uses a proprietary asymmetric cyanine dye that is excluded from viable cells but preferentially stains the dead cell's DNA. […] Viable cells produce no appreciable increases in fluorescence. Therefore, the fluorescence signal produced by the binding interaction with dead cell DNA is proportional to cytotoxicity.
The mixture of Hek293 cell suspension and reagents were dispensed at 600cells/6 ul/well in 1536-well tissue culture treated black solid bottom plates using a Multidrop dispenser. After the assay plates were incubated at a 37 C/5% CO2 incubator for 5 hours, 23 nL of compounds dissolved in DMSO, positive and negative controls was transferred to the assay plate by a pintool work station. The plates were incubated at 37 C for 40 hours. The fluorescence intensity were measured at 0h, 8h, 16h, 24h, 32h and 40h time points using ViewLux plate reader during compound treatment.
Potency is read from the fitted curve at half-maximal effect.

Compound	Potency
CCCCn1cc[n+](C)c1C	inactive
O=C(O)c1ccccc1O	inactive
Nc1ccccc1	inactive
Cc1cc(Cl)ccc1N	inactive and 34.7 µM (active)
CCCC[n+]1cccc(C)c1	inactive
O=C(O)C(Cl)Cl	inactive
CCC(=O)C(CC(C)N(C)C)(c1ccccc1)c1ccccc1 (stereo not given)	inactive
Oc1cccc2cccnc12	inactive
CCCCCCCCCCCCCCCCn1cc[n+](C)c1	inactive and 49.4 µM (active)
CCC[N+]1(C)CCCC1	inactive
COc1ccccc1N	inactive
C[N+](C)(C)Cc1ccccc1	inactive
CC[n+]1ccccc1	inactive
Cc1cc(-c2ccc(N)c(C)c2)ccc1N	inactive
CCCCCCCCn1cc[n+](C)c1	inactive
O=[N+]([O-])c1ccccc1O	inactive
C=CCOC(Cn1ccnc1)c1ccc(Cl)cc1Cl (stereo not given)	inactive
CCCC[n+]1ccc(C)cc1	inactive and 21.8 µM (active)
CCCCCCCCCCn1cc[n+](C)c1	inactive
CCCCCCn1cc[n+](C)c1	inactive

Compound	Potency
O=C(O)COc1ccc(Cl)cc1Cl	inactive
CNC	inactive
COc1ccc(N)cc1	inactive
CCC[N+]1(C)CCCCC1	inactive
OCCOc1ccccc1	inactive
CN(C)[C@@H]1C(=O)C(C(N)=O)=C(O)[C@@]2(O)C(=O)C3=C(O)c4c(O)cccc4[C@@](C)(O)[C@H]3[C@H](O)[C@@H]12	inactive
O=C(O)C(Cl)(Cl)Cl	inactive
CCCC[n+]1ccccc1	inactive
COCC(=O)N(c1c(C)cccc1C)C(C)C(=O)OC (stereo not given)	inactive
CCCCCCCCCCCCn1cc[n+](C)c1	inactive and 55.9 µM (active)
CC(=O)[O][Hg][c]1ccccc1	inactive
COP(=O)(OC)C(O)C(Cl)(Cl)Cl (stereo not given)	inactive
CCNc1nc(Cl)nc(NCC)n1	inactive
CCCC[n+]1ccccc1C	inactive
CC(=O)O	inactive
CC[N+](CC)(CC)CC	inactive
CC(Cl)(Cl)C(=O)O	inactive
CCCCCC[n+]1ccccc1	inactive
N#CS	inactive
O=P1(N(CCCl)CCCl)NCCCO1 (stereo not given)	inactive
